Reference: PubChem BioAssay (EPA / NIEHS)
Results filed as inconclusive are left out. Activity calls are given as the source filed them. How the source made its calls: active means hit-call score of the fitted dose curve at least 0.9, where 1 is the maximum; inconclusive means response in the unintended direction; inactive means score below 0.9.

The compounds below were run against Oxysterols receptor LXR-alpha (Homo sapiens) (UniProt Q13133) (assay: ATG_LXRa_TRANS: Attagene TRANS-FACTORIAL HepG2 Assay for human Liver X Receptor alpha (LXRa) (AID 2282980)). Conditions: HepG2 Attagene TRANS reporter, LXRa transactivation.
Oxysterols receptor LXR-alpha (Homo sapiens), sequence (Q13133 whole entry, looked up): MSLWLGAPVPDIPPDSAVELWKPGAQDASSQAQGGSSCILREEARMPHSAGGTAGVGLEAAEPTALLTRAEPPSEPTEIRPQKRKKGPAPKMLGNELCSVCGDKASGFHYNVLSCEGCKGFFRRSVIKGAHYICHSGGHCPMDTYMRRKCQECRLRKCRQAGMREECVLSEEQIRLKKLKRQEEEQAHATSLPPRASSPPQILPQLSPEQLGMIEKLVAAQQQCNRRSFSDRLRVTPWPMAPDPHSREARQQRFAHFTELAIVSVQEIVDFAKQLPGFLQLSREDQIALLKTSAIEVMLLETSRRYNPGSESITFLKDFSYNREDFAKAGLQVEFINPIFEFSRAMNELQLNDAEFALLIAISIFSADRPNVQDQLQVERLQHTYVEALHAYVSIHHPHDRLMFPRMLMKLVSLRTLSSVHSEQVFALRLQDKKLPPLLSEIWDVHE
Procedure: ATG_TRANS is a cell-based, multiplexed-readout assay that uses HepG2, a human liver cell line, with measurements taken at 24 hours after chemical dosing in a 24-well plate.ATG_LXRa_TRANS is one of 30 assay component(s) measured or calculated from the ATG_TRANS assay. It is designed to make measurements of mRNA induction, a form of inducible reporter, as detected with fluorescence intensity signals by Reverse transcription polymerase chain reaction (RT-PCR) and Capillary electrophoresis technology.Data from the assay component ATG_LXRa_TRANS was analyzed into 1 assay endpoint. This assay endpoint, ATG_LXRa_TRANS, was analyzed in the positive analysis fitting direction relative to DMSO as the negative control and baseline of activity. Using a type of inducible reporter, measures of mRNA for gain-of-signal activity can be used to understand the reporter gene at the transcription factor-level as they relate to the gene NR1H3. Furthermore, this assay endpoint can be referred to as a primary readout, because this assay has produced multiple assay endpoints where this one serves a reporter gene function. To generalize the intended target to other relatable targets, this assay endpoint is annotated to the nuclear receptor intended target family, where the subfamily is non-steroidal.
Human liver HepG2 cells are transiently transfected with multiple reporter transcription units (MRTUs) in 6-well plates using FuGene 6 reagent (Roche; 3 ml FuGene/1 mg DNA). The MRTU constructs are regulated by a cis-regulating element (promoter). […] A major difference between the CIS and TRANS system is that in CIS activities of endogenous TFs are measured, whereas the TRANS assay evaluates changes in activities of exogenous, chimeric NR-Gal4 proteins. […] At the end of 24 hour incubation, total RNA was isolated using TriZol reagent (Invitrogen). The isolated RNA is then reverse-transcribed using oligo(dT) primer and Mo-MLV reverse transcriptase (Invitrogen) with DNAse I (Ambion) treatment for 30 min. The one-tenth of the produced cDNA was amplified by PCR using Taq DNA polymerase (Invitrogen) and two reporter sequence-specific primers. The PCR products were fluorescently labeled by primer extension with 6-arboxyfluorescein (6-FAM) 5'-labeled reporter sequence-specific primer (2 min at 95 C, 20 s at 68 C and 10 min at 72 C) and these products were digested with 5U of HpaI (New England Biolabs) for 2h at 37 C. The fragments were purified using Qiaquick PCR columns (Qiagen), analyzed on an ABI 3130xL genetic analyzer (Applied Biosystems) with peak positions identified by using a set of X-rhodamine (ROX)-labeled MapMarker1000 molecular weight standards (BioVentures). The raw capillary electrophoresis data was processed using Attagraph software (Attagene).
With O=C(Nc1ccccc1)Nc1cnns1 the outcome was “inactive”. In the case of O=[N+]([O-])/N=C1\NCCN1Cc1ccc(Cl)nc1, the outcome was “inactive”. In the case of Oc1cc(Cl)ccc1Oc1ccc(Cl)cc1Cl, the outcome was “inactive”. For OCCOc1ccccc1, the outcome was “inactive”. With CC(C)OC(=O)Nc1cccc(Cl)c1 the outcome was “inactive”. With CN1CSC(=S)N(C)C1 the outcome was “inactive”. Oc1ccc(Cl)cc1Cc1ccccc1 was tested, and the outcome was “inactive”. For O=S(=O)(O)C(F)(F)C(F)(F)C(F)(F)C(F)(F)C(F)(F)C(F)(F)C(F)(F)C(F)(F)F, the outcome was “inactive”. In the case of CNC(=O)CSP(=S)(OC)OC, the outcome was “inactive”. With COC(=O)c1ccccc1S(=O)(=O)NC(=O)Nc1nc(C)nc(OC)n1 the outcome was “inactive”. With N#Cc1c(Cl)c(Cl)c(Cl)c(C#N)c1Cl the outcome was “inactive”. For CC1(c2ccc(Oc3ccccc3)cc2)OC(=O)N(Nc2ccccc2)C1=O (stereo unspecified), the outcome was “inactive”. CCC(C)(NC(=O)c1cc(Cl)c(C)c(Cl)c1)C(=O)CCl (stereo unspecified) was tested, and the outcome was “inactive”. For COC(=O)c1ccccc1CS(=O)(=O)NC(=O)Nc1nc(OC)cc(OC)n1, the outcome was “inactive”. CCC(C)Nc1c([N+](=O)[O-])cc(C(C)(C)C)cc1[N+](=O)[O-] (stereo unspecified) was tested, and the outcome was “inactive”. C#CCN1C(=O)COc2cc(F)c(N3C(=O)C4=C(CCCC4)C3=O)cc21 was tested, and the outcome was “inactive”. In the case of CNC(=O)Oc1cccc(N=CN(C)C)c1, the outcome was “inactive”. CCC(C)(C)C(=O)OC1=C(c2ccc(Cl)cc2Cl)C(=O)OC12CCCCC2 was tested, and the outcome was “inactive”. COc1nn(CSP(=S)(OC)OC)c(=O)s1 was tested, and the outcome was “inactive”. In the case of CCN(CC)C(=O)SCc1ccc(Cl)cc1, the outcome was “inactive”. Cc1[nH]c(=O)n(C(C)(C)C)c(=O)c1Cl was tested, and the outcome was “inactive”. For O=C(NC(=O)c1c(F)cccc1F)Nc1ccc(OC(F)(F)C(F)OC(F)(F)F)c(Cl)c1 (stereo unspecified), the outcome was “inactive”. C[C@H]1[C@H](c2ccc(Cl)cc2)SC(=O)N1C(=O)NC1CCCCC1 was tested, and the outcome was “inactive”. With CC(C)N(C(=O)COc1nnc(C(F)(F)F)s1)c1ccc(F)cc1 the outcome was “inactive”. With O=[N+]([O-])c1c(Cl)c(Cl)c(Cl)c(Cl)c1Cl the outcome was “inactive”. With COP(=S)(OC)Oc1ccc(SC)c(C)c1 the AC50 was 24.9 µM (active). CC(C)(C)C(O)C(Oc1ccc(Cl)cc1)n1cncn1 (stereo unspecified) was tested, and the outcome was “inactive”. For COP(=S)(OC)Oc1ccc([N+](=O)[O-])cc1, the outcome was “inactive”. ClC1C(Cl)C(Cl)C(Cl)C(Cl)C1Cl (stereo unspecified) was tested, and the outcome was “inactive”. In the case of CCOC1Oc2ccc(OS(C)(=O)=O)cc2C1(C)C (stereo unspecified), the outcome was “inactive”. For O=C(O)CCCOc1ccc(Cl)cc1Cl, the outcome was “inactive”.
